Results on 19 molecules are retold here after PubChem BioAssay (EPA / NIEHS).

Molecules are shown by their SMILES. Records with an inconclusive call do not appear. The source made the active and inactive calls. The calls were made as follows: active = hit-call score of the fitted dose curve at least 0.9, where 1 is the maximum; inconclusive = response in the unintended direction; inactive = score below 0.9.

The nature of this assay: ATG_Hpa5_TRANS: Attagene TRANS-FACTORIAL HepG2 Assay for human GAL4-Hpa5 Hepatocyte Transcription Factor Basal Promoter (AID 2282975).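 Also: hits are increases in reporter mRNA over DMSO baseline.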 The note with it: HepG2 Attagene GAL4-Hpa5 transcription reporter. In a few lines: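 Basal-promoter GAL4 background control within the HepG2 trans-factorial panel of transiently transfected reporter units. Reporter mRNA is measured 24 h after dosing by RT-PCR and capillary electrophoresis, fitted for gain of signal versus DMSO.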
For `Cc1c(F)c(F)c(COC(=O)C2C(/C=C(\Cl)C(F)(F)F)C2(C)C)c(F)c1F` (centres undefined), the outcome was inactive.

As for `O=C(O)c1nc(Cl)ccc1Cl`, the molecule was classed as inactive.

In the case of `CCOC(=O)C(Cl)Cc1cc(-n2nc(C)n(C(F)F)c2=O)c(F)cc1Cl` (centres undefined), the molecule was called inactive.

As to `CNC(=O)ON=CC(C)(C)SC`, the call was inactive.

Turning to `CCNc1nc(Cl)nc(NCC)n1`, the molecule was called inactive.

Take `N#CC(CCc1ccc(Cl)cc1)(Cn1cncn1)c1ccccc1` (centres undefined): the result was inactive.

Take `CCOP(=S)(OCC)SCn1c(=O)oc2cc(Cl)ccc21`: the result was inactive.

Regarding `Fc1ccc(Oc2ccnc3cc(Cl)cc(Cl)c23)cc1`, the molecule was classed as inactive.

As for `Cc1ccc(-c2c(Cl)nc(C#N)n2S(=O)(=O)N(C)C)cc1`, the call was inactive.

For `CC(Oc1ccc(Cl)cc1Cl)C(=O)O` (centres undefined), the result was inactive.

For the molecule `CCOc1cc(Oc2ccc(C(F)(F)F)cc2Cl)ccc1[N+](=O)[O-]`, the molecule was classed as inactive.

With `COC(=O)C(C)Oc1ccc(Oc2ccc(Cl)cc2Cl)cc1` (centres undefined), the result was inactive.

Turning to `Cc1cc(Cl)ccc1OCC(=O)O`, the outcome was inactive.

Turning to `C#CCOS(=O)OC1CCCCC1Oc1ccc(C(C)(C)C)cc1` (centres undefined), the outcome was inactive.

Consider `CC(C)Oc1cc(-n2nc(C(C)(C)C)oc2=O)c(Cl)cc1Cl`, for which the molecule was called inactive.

Consider `COP(N)(=O)SC` (centres undefined), for which the result was inactive.

On to `O=C(Nc1ccccc1)Nc1ccnc(Cl)c1`, for which the result was inactive.

Regarding `CC1COC(Cn2cncn2)(c2ccc(Oc3ccc(Cl)cc3)cc2Cl)O1` (centres undefined), the outcome was inactive.

Take `C=CC1(C)OC(=O)N(c2cc(Cl)cc(Cl)c2)C1=O` (centres undefined): the call was inactive.
